Test results reported in PubChem BioAssay (EPA / NIEHS).
More than one record can exist for a structure, and the calls need not agree. Active and inactive are the calls of the source. Rule for the calls: active = hit-call score of the fitted dose curve at least 0.9, where 1 is the maximum; inactive = score below 0.9.

Assays:
[1] = read-out: Tissue plasminogen activator (tPA), PLAT (gene 5327); experiment: BSK_BE3C_tPA: BioMAP Diversity Plus: BE3C Assay for Tissue plasminogen activator (tPA) Biomarker Activity (AID 2283041); conditions: primary human bronchial epithelial cells; actives raise or lower the signal
Method in brief: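 Primary human bronchial epithelial cells in the BE3C system, exposed to compound for 24 h. tPA was quantified by ELISA; DMSO served as baseline, with gain or loss of signal fitted. Cytotoxicity checked in parallel cultures by SRB total-protein staining.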

[2] = read-out: Interleukin-8 (IL8), CXCL8 (gene 3576); experiment: BSK_CASM3C_IL8: BioMAP Diversity Plus: CASM3C Assay for Interleukin-8 (IL8) Biomarker Activity (AID 2283042); conditions: primary human coronary artery smooth muscle cells; actives raise or lower the signal;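 note: IL-8 protein level quantified by ELISA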
[3] = read-out: Human Leukocyte Antigen - DR isotype (HLADR), HLA-DRA (gene 3122); experiment: BSK_CASM3C_HLADR: BioMAP Diversity Plus: CASM3C Assay for Human Leukocyte Antigen - DR isotype (HLADR) Biomarker Activity (AID 2283043); conditions: primary human coronary artery smooth muscle cells; actives raise or lower the signal;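 note: cell-surface HLA-DR protein level quantified by ELISA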
[4] = read-out: Macrophage colony-stimulating factor (MCSF), CSF1 (gene 1435); experiment: BSK_CASM3C_MCSF: BioMAP Diversity Plus: CASM3C Assay for Macrophage colony-stimulating factor (MCSF) Biomarker Activity (AID 2283044); conditions: primary human coronary artery smooth muscle cells; actives raise or lower the signal;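 note: M-CSF protein amount quantified by ELISA after 24 h exposure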
[5] = read-out: Low-density lipoprotein receptor (LDLR), LDLR (gene 3949); experiment: BSK_CASM3C_LDLR: BioMAP Diversity Plus: CASM3C Assay for Low-density lipoprotein receptor (LDLR) Biomarker Activity (AID 2283045); conditions: primary human coronary artery smooth muscle cells; actives raise or lower the signal;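 note: LDLR protein level on the cell surface quantified by ELISA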
[6] = read-out: Monocyte Chemoattractant Protein-1 (MCP1), CCL2 (gene 6347); experiment: BSK_CASM3C_MCP1: BioMAP Diversity Plus: CASM3C Assay for Monocyte Chemoattractant Protein-1 (MCP1) Biomarker Activity (AID 2283046); conditions: primary human coronary artery smooth muscle cells; actives raise or lower the signal;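 note: MCP-1 level quantified by ELISA 24 h after dosing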
[7] = BSK_CASM3C_Proliferation: Cell Proliferation Assessment in the BioMAP Diversity Plus: CASM3C Assay (AID 2283047); conditions: primary human coronary artery smooth muscle cells;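 note: sulforhodamine B total protein stain as relative cell number at 560 nm; sub-confluent cells exposed 48 h before staining; fitted both ways against DMSO so gain or loss of cell number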
[8] = read-out: Monokine induced gamma interferon (MIG), CXCL9 (gene 4283); experiment: BSK_CASM3C_MIG: BioMAP Diversity Plus: CASM3C Assay for Monokine induced gamma interferon (MIG) Biomarker Activity (AID 2283048); conditions: primary human coronary artery smooth muscle cells; actives raise or lower the signal;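 note: MIG protein level measured by ELISA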
[9] = read-out: serum amyloid A (SAA), SAA1 (gene 6288); experiment: BSK_CASM3C_SAA: BioMAP Diversity Plus: CASM3C Assay for serum amyloid A (SAA) Biomarker Activity (AID 2283049); conditions: primary human coronary artery smooth muscle cells; actives raise or lower the signal;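 note: SAA protein level quantified by ELISA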
[10] = BSK_CASM3C_SRB: Viability Assessment in the BioMAP Diversity Plus: CASM3C Assay (AID 2283050); conditions: primary human coronary artery smooth muscle cells
[11] = read-out: Thrombomodulin, THBD (gene 7056); experiment: BSK_CASM3C_Thrombomodulin: BioMAP Diversity Plus: CASM3C Assay for Thrombomodulin Biomarker Activity (AID 2283051); conditions: primary human coronary artery smooth muscle cells; actives raise or lower the signal;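 note: thrombomodulin protein level measured by ELISA 24 h after dosing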
[12] = read-out: Tissue Factor, F3 (gene 2152); experiment: BSK_CASM3C_TissueFactor: BioMAP Diversity Plus: CASM3C Assay for Tissue Factor Biomarker Activity (AID 2283052); conditions: primary human coronary artery smooth muscle cells; actives raise or lower the signal;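 note: cell surface tissue factor protein level read by ELISA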
[13] = read-out: Interferon-gamma inducible Protein 10 (IP10), CXCL10 (gene 3627); experiment: BSK_hDFCGF_IP10: BioMAP Diversity Plus: hDFCGF Assay for Interferon-gamma inducible Protein 10 (IP10) Biomarker Activity (AID 2283053); conditions: primary human foreskin fibroblasts; actives raise or lower the signal
Method in brief: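 Primary human foreskin fibroblasts exposed to chemicals for 24 h. IP-10 measured by ELISA; changes fitted bidirectionally against DMSO baseline.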

[14] = read-out: Urokinase-type plasminogen activator receptor (uPAR), PLAUR (gene 5329); experiment: BSK_CASM3C_uPAR: BioMAP Diversity Plus: CASM3C Assay for Urokinase-type plasminogen activator receptor (uPAR) Biomarker Activity (AID 2283054); conditions: primary human coronary artery smooth muscle cells; actives raise or lower the signal;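 note: cell-surface uPAR protein level quantified by ELISA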
[15] = read-out: Vascular cell adhesion molecule 1 (VCAM1), VCAM1 (gene 7412); experiment: BSK_CASM3C_VCAM1: BioMAP Diversity Plus: CASM3C Assay for Vascular cell adhesion molecule 1 (VCAM1) Biomarker Activity (AID 2283055); conditions: primary human coronary artery smooth muscle cells; actives raise or lower the signal;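 note: VCAM-1 protein level quantified by ELISA on the cells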
[16] = read-out: Collagen III, COL3A1 (gene 1281); experiment: BSK_hDFCGF_CollagenIII: BioMAP Diversity Plus: hDFCGF Assay for Collagen III Biomarker Activity (AID 2283056); conditions: primary human foreskin fibroblasts; actives raise or lower the signal
Method in brief: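 Human foreskin fibroblast primary cultures sampled 24 h after dosing; Collagen III quantified by ELISA. Signal fitted bidirectionally against DMSO baseline.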

[17] = read-out: Epidermal growth factor receptor (EGFR), EGFR (gene 1956); experiment: BSK_hDFCGF_EGFR: BioMAP Diversity Plus: hDFCGF Assay for Epidermal growth factor receptor (EGFR) Biomarker Activity (AID 2283057); conditions: primary human foreskin fibroblasts; actives raise or lower the signal
Method in brief: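 Primary human foreskin fibroblasts (hDFCGF system), sampled 24 h after dosing; EGFR quantified by ELISA. Bidirectional fit relative to DMSO baseline; SRB total-protein staining in parallel cultures for cytotoxicity.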

[18] = read-out: Interleukin-8 (IL8), CXCL8 (gene 3576); experiment: BSK_hDFCGF_IL8: BioMAP Diversity Plus: hDFCGF Assay for Interleukin-8 (IL8) Biomarker Activity (AID 2283058); conditions: primary human foreskin fibroblasts; actives raise or lower the signal
Method in brief: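 Primary human foreskin fibroblasts (hDFCGF system) dosed with chemical; IL-8 measured by ELISA 24 hours later. Bidirectional curve fitting relative to DMSO baseline; cytotoxicity tracked in parallel cultures by SRB total protein staining.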

[19] = BSK_hDFCGF_Proliferation: Cell Proliferation Assessment in the BioMAP Diversity Plus: hDFCGF Assay (AID 2283059); conditions: primary human foreskin fibroblasts;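 note: curves fitted for both rise and fall of signal versus DMSO baseline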
Method in brief: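 Total protein read at 560 nm after 0.1% SRB staining of TCA-fixed human skin fibroblasts, […]. Activity is fitted in both directions relative to DMSO as baseline.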

[20] = read-out: Macrophage colony-stimulating factor (MCSF), CSF1 (gene 1435); experiment: BSK_hDFCGF_MCSF: BioMAP Diversity Plus: hDFCGF Assay for Macrophage colony-stimulating factor (MCSF) Biomarker Activity (AID 2283060); conditions: primary human foreskin fibroblasts; actives raise or lower the signal
Method in brief: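 Human foreskin fibroblast primary cultures; M-CSF measured by ELISA 24 hours after chemical dosing. Bidirectional fitting relative to DMSO, with overt cytotoxicity tracked by parallel SRB total-protein staining (0.1% SRB, 10% TCA fixation, 560 nm).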

Measured: AC50

CCc1ccc(O)c(C(C)(C)C)c1
active: [7] 20 µM | [13] 35.2 µM | [16] 20 µM | [18] 36.3 µM | [19] 34.5 µM | [20] 27.4 µM
inactive: all other assays above

Cc1nccn1-c1ccc(Sc2cccc(C3(C(N)=O)CCOCC3)c2)cc1
active: [1] 4.43 µM | [3] 15.7 µM | [7] 20 µM | [8] 16.4 µM | [13] 10.2 µM | [15] 14.9 µM | [19] 4.15 µM
inactive: all other assays above

FC(F)(F)COC(OCC(F)(F)F)OCC(F)(F)F
inactive: all assays above

NC(=O)NN=Cc1ccc([N+](=O)[O-])o1
active: [19] 27.8 µM
inactive: all other assays above

C[C@]12C=CC(=O)C=C1CC[C@H]1[C@@H]3C[C@@H](O)[C@](O)(C(=O)CO)[C@@]3(C)C[C@H](O)[C@@]12F
active: [2] 0.246 µM | [3] 0.148 µM | [4] 0.417 µM | [6] 0.148 µM | [9] 0.354 µM | [11] 3.97 µM | [12] 0.149 µM | [19] 0.818 µM | [20] 0.58 µM
inactive: all other assays above

CCCOc1ccc(S(=O)(=O)N2CCN(CC)CC2)cc1-c1nc2c(CC)n(Cc3ccccn3)nc2c(=O)[nH]1
active: [3] 3.97 µM
inactive: all other assays above

CCCCN1C(=O)[C@@H]([C@H](O)C2CCCCC2)NC(=O)C12CCN(Cc1ccc(Oc3ccc(C(=O)O)cc3)cc1)CC2
active: [5] 9.69 µM | [7] 18.3 µM | [13] 31.2 µM | [19] 20 µM
not listed: [16]
inactive: all other assays above

O=S(=O)(O)CCC(F)(F)C(F)(F)C(F)(F)C(F)(F)C(F)(F)C(F)(F)F
inactive: [1] | [2] | [3] | [4] | [5] | [6] | [7] | [8] | [9] | [10] | [11] | [12] | [13] | [14] | [15] | [16] | [17] | [18] | [19] | [20]
active: [20] 6.02 µM

c1ccc2c(c1)-c1cccc3c1c-2cc1ccccc13
inactive: all assays above

c1ccc(C(O[C@@H]2CCCN(CCc3ccc4c(c3)OCO4)C2)c2ccccc2)cc1
active: [5] 17.3 µM | [7] 32.5 µM | [13] 26 µM | [16] 5.39 µM | [20] 20 µM
not listed: [17] | [19]
inactive: all other assays above

c1ccc2ncccc2c1
inactive: all assays above

O=C(O)[C@H](O)[C@@H](O)C(=O)O
inactive: all assays above

CCCCOC(=O)c1ccccc1
inactive: all assays above

CNC(C)=O
inactive: all assays above

CCCCCCCCCCCCCCO
active: [4] 31.3 µM | [5] 32.3 µM | [6] 32.4 µM | [7] 38 µM | [8] 29.5 µM | [9] 31 µM | [10] 30.2 µM | [11] 31.5 µM | [12] 31.5 µM | [13] 28.3 µM | [14] 33.3 µM | [15] 20 µM | [16] 11 µM | [18] 33.3 µM | [19] 12.2 µM | [20] 24.9 µM
inactive: [1] | [2] | [3] | [17]

OC(Cn1cncn1)(Cn1cncn1)c1ccc(F)cc1F
inactive: all assays above

C[C@@H](Oc1ccc(CNC(=O)c2cccnc2Oc2ccc3c(c2)OCO3)c(F)c1)C(=O)O
inactive: all assays above

CCCCCCCC1CCC(=O)O1 (stereo not drawn)
inactive: all assays above

COc1cc(C(C)C)c2c(c1)S(=O)(=O)N(COc1cc(=O)n3cccc(OCCN4CCCCC4)c3n1)C2=O
active: [1] 3 µM | [5] 3.65 µM | [7] 6.18 µM | [13] 6.1 µM | [15] 5 µM | [19] 5.44 µM | [20] 3.29 µM
inactive: all other assays above

CCCc1ccccc1
inactive: all assays above

OC[C@H]1O[C@@H]2O[C@H]3[C@H](O)[C@@H](O)[C@@H](O[C@H]4[C@H](O)[C@@H](O)[C@@H](O[C@H]5[C@H](O)[C@@H](O)[C@@H](O[C@H]6[C@H](O)[C@@H](O)[C@@H](O[C@H]7[C@H](O)[C@@H](O)[C@@H](O[C@H]1[C@H](O)[C@H]2O)O[C@@H]7CO)O[C@@H]6CO)O[C@@H]5CO)O[C@@H]4CO)O[C@@H]3CO
inactive: all assays above

CCCC(CCC)C(=O)O
inactive: all assays above

CC(C)CCCCCCOC(=O)C1CCCCC1C(=O)OCCCCCCC(C)C (stereo not drawn)
inactive: all assays above

CCn1nc(C)c2c1C(=O)NCC(c1ccc(O)cc1)=N2
active: [4] 2.51 µM | [7] 10 µM | [14] 8.18 µM | [19] 11 µM | [20] 3.97 µM
inactive: all other assays above

NCC(F)(F)C(F)(F)C(F)(F)C(F)(F)F
inactive: all assays above

CC[C@H](C)C(=O)O[C@H]1C[C@H](O)C=C2C=C[C@H](C)[C@H](CC[C@@H](O)C[C@@H](O)CC(=O)O)[C@H]21
active: [11] 15.3 µM
inactive: all other assays above
